# Measurements: the supplement of paper PMC12340641
# Structures can show the parent of a compound that is named as a salt. ± gives the standard deviation of the averaged measurements.
# What was measured:
# [1] = biological target: IKZF1 (dCK*-IKZF1 fusion in HEK293FT) (UniProt Q13422); test: inhibition of IKZF1 HTRF signal (DMSO = 0%, pomalidomide 10 uM = 100%); higher = lower IKZF1 protein level; conditions: compound concentration: 5 uM, overnight (~20 h)
# Outline: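 For percent inhibition of IKZF1 signal, each plate was normalised to vehicle and to a reference degrader. Cells were HEK293FT stably expressing an IKZF1 fusion, plated at 2000/well in 384-well format and treated overnight at 37 °C with 5 μM compound, one well each. Lysates were probed overnight with a commercial HTRF total-IKZF1 antibody kit, with the 665/620 nm ratio background-subtracted and vehicle and degrader fixed at 0% and 100%.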
# HEK293FT dCK*-only = test: relative growth in counter assay (no AraC = 100%, AraC + DMSO = 0%); higher = more growth rescue independent of IKZF1; conditions: compound concentration: 5 uM; AraC concentration: 0.3 uM; overnight pretreatment + 4 days AraC
# Outline: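 HEK293FT cells carrying only an engineered kinase construct were plated at 300 per well (384-well) and given 5 μM compound 2 h later. Following overnight at 37 °C, a nucleoside suicide substrate (0.3 μM) plus medium was added for 4 days. Hoechst 33342-stained nuclei were imaged and counted on day 5, with 100% assigned to wells without suicide substrate and 0% to substrate plus vehicle on each plate.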
# HEK293FT dCK*-IKZF1 = test: relative growth recovery (pomalidomide 10 uM = 100%, DMSO = 0%); higher = more growth rescue (IKZF1 fusion degradation); conditions: compound concentration: 5 uM; AraC concentration: 0.3 uM; overnight pretreatment + 4 days AraC
# Outline: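 Means of duplicates from different days are given for growth recovery, normalised per plate against a reference degrader and vehicle. The reference degrader set the 100% level and vehicle the 0% level. HEK293FT cells stably expressing a deoxycytidine kinase–IKZF1 fusion (300/well, 384-well) received 5 μM compound 2 h after seeding and, after overnight at 37 °C, 0.3 μM of a nucleoside suicide substrate plus medium for 4 days. Nuclei stained with Hoechst 33342 were then counted by whole-well imaging on day 5.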
# Sequence of IKZF1 (dCK*-IKZF1 fusion in HEK293FT) (Q13422 whole entry, looked up, the tested form may be a part): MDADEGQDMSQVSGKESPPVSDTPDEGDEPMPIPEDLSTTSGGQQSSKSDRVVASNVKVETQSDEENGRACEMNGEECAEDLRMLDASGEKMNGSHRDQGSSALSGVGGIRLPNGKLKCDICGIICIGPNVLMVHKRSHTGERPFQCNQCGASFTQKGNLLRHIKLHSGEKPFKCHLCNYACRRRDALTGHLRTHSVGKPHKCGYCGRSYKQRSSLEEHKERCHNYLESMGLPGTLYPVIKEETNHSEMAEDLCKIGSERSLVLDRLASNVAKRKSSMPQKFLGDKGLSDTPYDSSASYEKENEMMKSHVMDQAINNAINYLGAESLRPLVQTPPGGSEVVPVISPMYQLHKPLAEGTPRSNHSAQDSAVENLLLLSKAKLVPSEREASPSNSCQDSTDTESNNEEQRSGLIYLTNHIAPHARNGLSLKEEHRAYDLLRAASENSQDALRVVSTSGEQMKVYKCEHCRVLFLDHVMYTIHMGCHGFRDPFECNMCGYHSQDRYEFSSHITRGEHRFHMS
SMILES,inhibition of IKZF1 HTRF signal [1] [%],relative growth in counter assay (HEK293FT dCK*-only) [%],relative growth recovery (HEK293FT dCK*-IKZF1) [%]
CC(=O)N(O)[C@@H]1c2cc(C#N)ccc2OC(C)(C)[C@H]1O,13.4,-4.7,-2.73
COc1cc2ncnc(Nc3ccc(F)c(Cl)c3)c2cc1OCCCCCOCCOCCC(=O)N[C@H](C(=O)N1C[C@H](O)C[C@H]1C(=O)NCc1ccc(-c2scnc2C)cc1)C(C)(C)C [Gefitinib-based PROTAC 3],15.5,41.4,55.5
O=C(/C=C/c1cccnc1)c1ccncc1,-25,-28.4,-6.42
C/C(=C\c1csc(C)n1)[C@@H]1C[C@@H]2O[C@]2(C)CCC[C@H](C)[C@H](O)[C@@H](C)C(=O)C(C)(C)[C@@H](O)CC(=O)N1 [Ixabepilone],-13.2,-33.8,-10.8
COc1ccc(Cl)cc1C(=O)NCCc1ccc(C(=O)O)cc1 [meglitinide],-37.6,-0.23,-1.25
COc1ccc(CCCOC(Cn2ccnc2)c2ccc(OC)cc2)cc1 (stereo not drawn),-18.7,-32.6,-9.78
OC(c1cc(C(F)(F)F)nc2c(C(F)(F)F)cccc12)C1CCCCN1 (stereo not drawn),-31.6,-10.6,-7.16
O=c1oc(-c2ccc(C(F)(F)F)cc2)nn1Cc1cc(Cl)ccc1O,11.5,-6.2,-5.1
CN[C@H]1CC[C@@H](c2ccc(Cl)c(Cl)c2)c2ccccc21 [Sertraline HCl],18.8,-7.81,-6.62
Nc1nc(N)c2nc(-c3cccc(O)c3)cnc2n1,28.6,-10.5,-2.13
CC(C)[C@@H]1CC[C@@H](C)C[C@@H]1P(=O)(c1ccccc1)c1ccccc1,-20.4,3.21,-0.475
CCCNC(=O)NS(=O)(=O)c1ccc(Cl)cc1,-35.8,-2.41,1.51
CCCCCCCCCCC(CO)CCCCCCCC (stereo not drawn) [2-Octyldodecan-1-ol],-45,-4.55,-2.31
C[C@H]1O[C@@H](O[C@H]2[C@@H](O)C[C@H](O[C@H]3[C@@H](O)C[C@H](O[C@H]4CC[C@]5(C)C6C[C@@H](O)[C@]7(C)[C@@H](C8=CC(=O)OC8)CC[C@]7(O)C6CC[C@@H]5C4)O[C@@H]3C)O[C@@H]2C)C[C@H](O)[C@@H]1O (stereo partly drawn),68.6,-34.9,-12.4
CC[N+](CC)(CC)CC(=O)Nc1c(C)cccc1C,-32.9,-2.01,-0.165
COC(=O)C1=C(C)NC(C)=C([N+](=O)[O-])C1c1ccccc1C(F)(F)F (racemic),-43.6,-7.91,-0.605
CCCCCCCCCCCCCCCC[N+](C)(C)C,22.3,-33.4,-11.7
CCCCCNC(=N)N/N=C/c1c[nH]c2ccc(OC)cc12,-1.99,-5.1,-2.16
CC(C)N(CCC(=O)c1ccc2ccccc2c1)Cc1ccccc1,-41.5,-2.68,0.035
O=c1[nH]c(=O)n([C@H]2C[C@H](O)[C@@H](CO)O2)cc1F [Floxuridine],14.5,-29.6,-9.7
CCCCC/N=c1/ccn(Cc2ccccc2)c2ccccc12,-21.7,-2.74,-2.79
CO/N=C1\C[C@]2(C[C@@H]3C[C@@H](C/C=C(\C)C[C@@H](C)/C=C/C=C4\CO[C@@H]5[C@H](O)C(C)=C[C@@H](C(=O)O3)[C@]45O)O2)O[C@H](/C(C)=C/C(C)C)[C@H]1C,-19.4,-0.37,-1.09
"COc1ccc(/C=C/C(=O)/C=C(O)/C=C/c2ccc(OC)c(OC)c2)cc1OC [Dimethylcurcumin, ASC-J9]",-40.7,-25.6,-5.62
CC1(S(=O)(=O)[O-])CC(=O)c2ccccc2C1=O (stereo not drawn) [menadione-bisulfite],9.55,-12.2,-7.9
O=C1OCCN1/N=C/c1ccc([N+](=O)[O-])o1,-32.5,-3.23,-3.37
OCCN1CCN(CCCN2c3ccccc3Sc3ccc(Cl)cc32)CC1 [Perphenazine],0.695 ± 0.86,7.41 ± 5.6,2.98 ± 1
